Compound activity deposited in PubChem BioAssay by National Center for Advancing Translational Sciences (NCATS).
LmPK act – LmPK (Leishmania mexicana) enzyme activation. Q27686. purified LmPK, Kinase-Glo ATP luminescence, 1 h. activity change, negative = inhibition, % at 57.5 µM. 290,000 tested, under 10 active. AID 1722; calls by dose curve
Target sequence (Q27686 whole entry, looked up): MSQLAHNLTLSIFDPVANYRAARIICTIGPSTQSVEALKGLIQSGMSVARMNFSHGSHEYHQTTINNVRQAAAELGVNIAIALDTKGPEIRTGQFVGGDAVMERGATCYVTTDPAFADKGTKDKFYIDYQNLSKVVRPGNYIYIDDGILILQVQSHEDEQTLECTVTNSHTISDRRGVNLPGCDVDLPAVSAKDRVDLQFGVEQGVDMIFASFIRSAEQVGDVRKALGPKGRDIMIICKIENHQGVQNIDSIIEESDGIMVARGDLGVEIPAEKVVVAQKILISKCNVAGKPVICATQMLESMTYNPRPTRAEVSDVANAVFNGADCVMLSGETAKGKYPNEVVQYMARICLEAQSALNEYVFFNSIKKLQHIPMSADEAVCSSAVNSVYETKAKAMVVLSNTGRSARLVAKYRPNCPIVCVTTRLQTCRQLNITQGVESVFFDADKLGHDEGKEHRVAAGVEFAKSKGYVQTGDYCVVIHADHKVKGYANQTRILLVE
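Coupled luminescent assay: ATP produced by LmPK (0.1 nM) from ADP (0.1 mM, ~10-fold below Km) and PEP (0.5 mM, at Km) after 1 h RT, detected with Kinase-Glo. Data scaled between no-enzyme and uninhibited controls.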
Calls only; 0 = inactive. A selection follows.

SMILES	LmPK act
Fc1ccc(-c2nc(-c3cnccn3)no2)c(Cl)c1	0
Cc1[nH]n(-c2ccc([N+](=O)[O-])cc2)c(=O)c1C=NCCN1CCN(C(=O)c2ccccc2)CC1	0
COC(Cc1n[nH]c(=S)n1-c1ccc(Cl)cc1)OC	0
C/C(=N\NC(=O)c1ccccc1NC(=O)c1ccc(Cl)cc1)c1ccncc1	0
C=CCN=C1NN=C(c2ccc3c(c2)OCCO3)CS1	0
O=C(N=Nc1c(O)[nH]c2ccccc12)c1ccco1	0
O=C(COC(=O)c1cccnc1Cl)c1ccc(OC(F)F)cc1	0
Cc1ccnc(NC(=O)c2cc3ccccc3oc2=O)c1	0
O=C(Nc1ccccc1)Nc1ccc(C(=O)N2CCOCC2)cc1	0
CC(=O)Oc1ccc(OC(C)=O)c(SCCCCCN2CCOCC2)c1	0
CCn1cc(-c2n[nH]c(=S)n2-c2ccc(C)cc2Br)c(=O)c2ccc(C)nc21	0
CCOc1ccc(Cc2c(C)[nH]c3ccc(C(=O)O)cc3c2=S)cc1	0
COc1ccc(-c2noc(-c3ccoc3C)n2)cc1	0
COC(=O)c1sccc1NC(=O)Nc1ccc(OC)cc1	0
CCn1c(-c2cc3c(C(F)(F)F)nn(C)c3s2)n[nH]c1=S	0
O=C(O)c1ccc2ncc(NC(=O)c3ccc(F)cc3)c(=O)n2c1	0
CCCCOc1ccc(Nc2cc(Cl)ccc2C(=O)O)cn1	0
Cc1ccc(-c2cnc3ccccc3n2)cc1C	0
CC(=O)Nc1ccc(S(=O)(=O)NNc2ccc([N+](=O)[O-])cc2)cc1	0
O=C(CSc1ccccn1)N1CCc2ccccc21	0
COc1cccc(-c2n[nH]c(=S)n2Cc2ccco2)c1	0
O=c1oc(-c2ccc([N+](=O)[O-])cc2)nc2ccc(O)cc12	0
COc1ccc(-c2n[nH]c(=S)n2-c2ccccc2C)cc1	0
CS(=O)(=O)C1=NSC2=NC(=O)/C(=C\c3ccc(OC(=O)c4ccco4)c(Br)c3)C(=N)N21	0
CC(C)n1c(CSCc2ccc(Cl)cc2Cl)n[nH]c1=S	0
SMILES	LmPK act
O=C(O)c1ccc2c(c1)-c1nc3ccccc3n1C2=O	0
CCOC(=O)C1=C(CS(=O)(=O)c2ccc(F)cc2)NC(=O)NC1c1ccc(O)c(O)c1 (configuration not stated)	0
CSc1ccc(/C=N/NC(=O)c2cccc(O)c2)cc1	0
C=CCn1c(-c2cc3cccc(OC)c3o2)n[nH]c1=S	0
CC(C)(C)C1=CC=C(C(C)(C)C)C(=O)C1=O	0
Fc1ccc(-n2nnc(-c3cnc4ccccc4c3)n2)cc1	0
CC(C1CC2CCC1C2)n1c(-c2cccs2)n[nH]c1=S (configuration not stated)	0
Cc1ccn2c(c1)nc(=S)n2C(=O)c1ccco1	0
Cc1ccsc1C(=O)Nc1nc2ccccc2[nH]1	0
Cc1cc(NC(=O)c2ccoc2C)no1	0
S=c1[nH]nc(CSc2nc3ccccc3s2)n1C1CCCCC1	0
CC(C)N=C1NN=C(c2ccc(F)cc2)CS1	0
O=C(NNc1cc(C(F)(F)F)nc2ccccc12)Nc1cccc(Cl)c1	0
COC(CNC(=O)CCc1c(C)nc2c(-c3ccccc3)c(C)nn2c1C)OC	0
C/C(=N\Nc1ncc(Cl)cc1Cl)c1ccccn1	0
Oc1cc2c(cc1O)C1c3ccc(O)c(O)c3OCC1(O)C2 (configuration not stated)	0
CCCC(=O)Nc1ccc(C2C(=O)c3ccccc3C2=O)cc1	0
C/C(=N\NC(=O)c1ccccn1)c1ccc(C(=O)O)s1	0
CC/C(C)=N/Nc1nc(-c2cc3cccc(OC)c3oc2=O)cs1	0
CCN(CC)c1ccc(/C=C2/C(=O)c3ccc(C(=O)O)cc3C2=O)cc1	0
O=C(Nc1ccc(N2CCCCC2)cc1)c1ccccn1	0
Oc1ccc(N2CCN(Cc3c(-c4ccccc4)nc4ccccn34)CC2)cc1	0
CCCCc1n[nH]c(=S)n1Cc1ccc(Cl)cc1	0
N/C(=N\OC(=O)C1CCCCC1)c1ccccn1	0
CCOc1ccc(/C=N/NC(=O)c2[nH]ncc2Br)c(O)c1	0
SMILES	LmPK act
O=C(Nc1ccc(N2CCOCC2)cc1)c1cn2ccccc2n1	0
CC(/C=C/c1ccc(O)cc1)=N/O	0
CCOc1ccc(N/C=C/C(=O)c2ccccc2)c([N+](=O)[O-])c1	0
Cc1occc1C(=O)NNC(=O)c1ccccc1F	0
O=C(COc1ccc2c(c1)OCO2)Nc1nccs1	0
COc1ccccc1-n1c(-c2cn(C)nc2C)n[nH]c1=S	0
Cc1ccc(S(=O)(=O)Nc2c(Cl)c(Cl)c(O)c3ccccc23)cc1	0
CC(C)(C)c1ccc(-c2n[nH]c(=S)n2-c2ccccc2)cc1	0
Cc1cc(C(=O)Nc2ccccc2)oc1C	0
O=C1CCC(=O)N1c1ccc(-c2nc3ccccc3s2)cc1	0
[O-][n+]1onc2c1CCC(=N/O)/C2=N\Nc1ccccc1	0
CSc1nc(=S)c2[nH]c(=S)[nH]c2[nH]1	0
CC(=O)Oc1ccc2cc(-c3ccccc3)c(=O)oc2c1	0
COc1ccccc1NC(=O)Nc1ccc2c(c1)nc(C)n2C	0
Cn1c(CNc2ccc(F)cc2)nc2ccccc21	0
COc1cc([N+](=O)[O-])ccc1N/C=C/C(=O)c1cccs1	0
